{"source": "paper PMC8384837", "about": "“Expanding the binding specificity for RNA recognition by a PUF domain”", "assay_in_all_cases": "yeast three-hybrid, YBZ-1, SC-Leu-His + 0.5 mM 3-AT, 4 days", "settings_in_all_cases": "tags: N-Gal4 AD-HA kept; label: inside an RPR1-promoter hybrid RNA with tandem MS2 sites; ssRNA", "key": {"PUM1 PUF domain R3-LYR": {"target": "PUM1 PUF domain R3-LYR (Homo sapiens, UniProt Q14671 828-1176, C935L;R936Y;Q939R)", "method_in_brief": "(§1)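 A centromeric plasmid in strain YBZ-1 co-expressed Pumilio-1 PUF domain libraries, randomized at the three base-contacting residues of each repeat, with matching RNA elements; the strain carries a LexA–MS2 coat fusion and a HIS3 reporter. After four days on SC-Leu (input) or SC-Leu-His + 0.5 mM 3-AT (selection), the repeat regions were PCR-amplified and Illumina-sequenced. The interaction score is the log change in variant frequency from input to selection, using log2 and a pseudocount of 1 where absent.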"}, "PUM1 PUF domain R3-VWD": {"target": "PUM1 PUF domain R3-VWD (Homo sapiens, UniProt Q14671 828-1176, C935V;R936W;Q939D)", "method_in_brief": "as §1"}, "PUM1 PUF domain R5-NVR": {"target": "PUM1 PUF domain R5-NVR (Homo sapiens, UniProt Q14671 828-1176, C1007N;R1008V;Q1011R)", "method_in_brief": "as §1"}, "PUM1 PUF domain R5-KMV": {"target": "PUM1 PUF domain R5-KMV (Homo sapiens, UniProt Q14671 828-1176, C1007K;R1008M;Q1011V)", "method_in_brief": "as §1"}, "PUM1 PUF domain R5-PRK": {"target": "PUM1 PUF domain R5-PRK (Homo sapiens, UniProt Q14671 828-1176, C1007P;Q1011K)", "sequence (Q14671 828-1176 C1007P/Q1011K)": "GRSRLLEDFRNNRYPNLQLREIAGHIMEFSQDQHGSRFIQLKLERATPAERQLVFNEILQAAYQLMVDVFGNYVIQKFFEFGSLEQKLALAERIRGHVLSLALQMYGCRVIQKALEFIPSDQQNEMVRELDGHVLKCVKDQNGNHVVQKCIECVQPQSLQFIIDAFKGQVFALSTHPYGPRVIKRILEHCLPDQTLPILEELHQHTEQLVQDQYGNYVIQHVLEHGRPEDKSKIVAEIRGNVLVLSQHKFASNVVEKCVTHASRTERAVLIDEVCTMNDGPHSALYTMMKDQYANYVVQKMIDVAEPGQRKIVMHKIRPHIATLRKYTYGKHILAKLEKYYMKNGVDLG", "method_in_brief": "as §1"}, "PUM1 PUF domain R7-ERR": {"target": "PUM1 PUF domain R7-ERR (Homo sapiens, UniProt Q14671 828-1176, S1079E;N1080R;E1083R)", "method_in_brief": "as §1"}, "PUM1 PUF domain R7-DYV": {"target": "PUM1 PUF domain R7-DYV (Homo sapiens, UniProt Q14671 828-1176, S1079D;N1080Y;E1083V)", "method_in_brief": "as §1"}, "PUM1 PUF domain R1-KKD": {"target": "PUM1 PUF domain R1-KKD (Homo sapiens, UniProt Q14671 828-1176, S863K;R864K;Q867D)", "method_in_brief": "as §1"}, "PUM1 PUF domain R1-GWK": {"target": "PUM1 PUF domain R1-GWK (Homo sapiens, UniProt Q14671 828-1176, S863G;R864W;Q867K)", "method_in_brief": "as §1"}, "PUM1 PUF domain R1-WKR": {"target": "PUM1 PUF domain R1-WKR (Homo sapiens, UniProt Q14671 828-1176, S863W;R864K;Q867R)", "method_in_brief": "as §1"}, "PUM1 PUF domain R8-IYW": {"target": "PUM1 PUF domain R8-IYW (Homo sapiens, UniProt Q14671 828-1176, N1122I;Q1126W)", "method_in_brief": "as §1"}, "PUM1 PUF domain R8-KRV": {"target": "PUM1 PUF domain R8-KRV (Homo sapiens, UniProt Q14671 828-1176, N1122K;Y1123R;Q1126V)", "method_in_brief": "as §1"}, "PUM1 PUF domain R8-RYC": {"target": "PUM1 PUF domain R8-RYC (Homo sapiens, UniProt Q14671 828-1176, N1122R;Q1126C)", "method_in_brief": "as §1"}, "PUM1 PUF domain R8-LYI": {"target": "PUM1 PUF domain R8-LYI (Homo sapiens, UniProt Q14671 828-1176, N1122L;Q1126I)", "method_in_brief": "as §1"}, "PUM1 PUF domain R6-VFL": {"target": "T1, PUM1 PUF domain R6-VFL (Homo sapiens, UniProt Q14671 828-1176, N1043V;Y1044F;Q1047L)", "T1 sequence": "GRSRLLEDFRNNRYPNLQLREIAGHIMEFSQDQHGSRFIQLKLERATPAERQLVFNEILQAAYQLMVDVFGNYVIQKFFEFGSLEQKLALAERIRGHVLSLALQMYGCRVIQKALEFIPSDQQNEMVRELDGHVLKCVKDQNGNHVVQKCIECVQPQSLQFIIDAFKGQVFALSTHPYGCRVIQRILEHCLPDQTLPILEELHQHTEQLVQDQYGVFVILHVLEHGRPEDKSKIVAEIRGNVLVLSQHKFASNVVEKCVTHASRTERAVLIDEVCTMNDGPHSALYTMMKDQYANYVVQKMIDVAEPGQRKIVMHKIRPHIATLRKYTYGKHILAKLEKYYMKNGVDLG", "method_in_brief": "as §1"}, "PUM1 PUF domain R2-AWS": {"target": "PUM1 PUF domain R2-AWS (Homo sapiens, UniProt Q14671 828-1176, N899A;Y900W;Q903S)", "method_in_brief": "as §1"}, "PUM1 PUF domain R4-SPQ": {"target": "PUM1 PUF domain R4-SPQ (Homo sapiens, UniProt Q14671 828-1176, N971S;H972P)", "method_in_brief": "as §1"}, "PUM1 PUF domain R5-PHQ": {"target": "PUM1 PUF domain R5-PHQ (Homo sapiens, UniProt Q14671 828-1176, C1007P;R1008H)", "method_in_brief": "as §1"}, "PUM1 PUF domain R8-RFK": {"target": "PUM1 PUF domain R8-RFK (Homo sapiens, UniProt Q14671 828-1176, N1122R;Y1123F;Q1126K)", "method_in_brief": "as §1"}, "PUM1 PUF domain R4-NCG": {"target": "PUM1 PUF domain R4-NCG (Homo sapiens, UniProt Q14671 828-1176, H972C;Q975G)", "method_in_brief": "as §1"}}}
{"sequence": "GGCUAGAACUAGUGGAUCCCCCGGCGCCCGGCGGCUCGAGCCCGGGUAAGUGUAAGUAGUCUGCAUGCCGCCGGGCGCCAUGCCUGCAGGUCGACUCUAGAAAACAUG", "values": [{"measurement": "binding signal", "setting": "PUM1 PUF domain R3-LYR", "value": "5.31 log2 enrichment (interaction score)"}, {"measurement": "binding signal", "setting": "PUM1 PUF domain R3-VWD", "value": "1.13 log2 enrichment (interaction score)"}]}
{"sequence": "GGCUAGAACUAGUGGAUCCCCCGGCGCCCGGCGGCUCGAGCCCGGGUAAGUGUCAAUAGUCUGCAUGCCGCCGGGCGCCAUGCCUGCAGGUCGACUCUAGAAAACAUG", "values": [{"measurement": "binding signal", "setting": "PUM1 PUF domain R5-NVR", "value": "2.77 log2 enrichment (interaction score)"}, {"measurement": "binding signal", "setting": "PUM1 PUF domain R5-KMV", "value": "3.71 log2 enrichment (interaction score)"}, {"measurement": "binding signal", "setting": "PUM1 PUF domain R5-PRK", "value": "2.13 log2 enrichment (interaction score)"}]}
{"sequence": "GGCUAGAACUAGUGGAUCCCCCGGCGCCCGGCGGCUCGAGCCCGGGUAAGUUUAAAUAGUCUGCAUGCCGCCGGGCGCCAUGCCUGCAGGUCGACUCUAGAAAACAUG", "values": [{"measurement": "binding signal", "setting": "PUM1 PUF domain R7-ERR", "value": "3.08 log2 enrichment (interaction score)"}, {"measurement": "binding signal", "setting": "PUM1 PUF domain R7-DYV", "value": "6 log2 enrichment (interaction score)"}]}
{"sequence": "GGCUAGAACUAGUGGAUCCCCCGGCGCCCGGCGGCUCGAGCCCGGGUAAGUGUAAAUUGUCUGCAUGCCGCCGGGCGCCAUGCCUGCAGGUCGACUCUAGAAAACAUG", "values": [{"measurement": "binding signal", "setting": "PUM1 PUF domain R1-KKD", "value": "3.36 log2 enrichment (interaction score)"}, {"measurement": "binding signal", "setting": "PUM1 PUF domain R1-GWK", "value": "3.01 log2 enrichment (interaction score)"}, {"measurement": "binding signal", "setting": "PUM1 PUF domain R1-WKR", "value": "3.54 log2 enrichment (interaction score)"}]}
{"sequence": "GGCUAGAACUAGUGGAUCCCCCGGCGCCCGGCGGCUCGAGCCCGGGUAAGUGUUAAUAGUCUGCAUGCCGCCGGGCGCCAUGCCUGCAGGUCGACUCUAGAAAACAUG", "values": [{"measurement": "binding signal", "setting": "PUM1 PUF domain R5-NVR", "value": "4.09 log2 enrichment (interaction score)"}, {"measurement": "binding signal", "setting": "PUM1 PUF domain R5-PRK", "value": "4.06 log2 enrichment (interaction score)"}]}
{"sequence": "GGCUAGAACUAGUGGAUCCCCCGGCGCCCGGCGGCUCGAGCCCGGGUAAGCGUAAAUAGUCUGCAUGCCGCCGGGCGCCAUGCCUGCAGGUCGACUCUAGAAAACAUG", "values": [{"measurement": "binding signal", "setting": "PUM1 PUF domain R8-IYW", "value": "2.87 log2 enrichment (interaction score)"}, {"measurement": "binding signal", "setting": "PUM1 PUF domain R8-KRV", "value": "3.19 log2 enrichment (interaction score)"}, {"measurement": "binding signal", "setting": "PUM1 PUF domain R8-RYC", "value": "5.8 log2 enrichment (interaction score)"}, {"measurement": "binding signal", "setting": "PUM1 PUF domain R8-LYI", "value": "2.78 log2 enrichment (interaction score)"}]}
{"sequence": "GGCUAGAACUAGUGGAUCCCCCGGCGCCCGGCGGCUCGAGCCCGGGUAAGUGUAAUUAGUCUGCAUGCCGCCGGGCGCCAUGCCUGCAGGUCGACUCUAGAAAACAUG", "values": [{"measurement": "binding signal", "setting": "PUM1 PUF domain R3-LYR", "value": "4.25 log2 enrichment (interaction score)"}]}
{"sequence": "GGCUAGAACUAGUGGAUCCCCCGGCGCCCGGCGGCUCGAGCCCGGGUAAGUGUGAAUAGUCUGCAUGCCGCCGGGCGCCAUGCCUGCAGGUCGACUCUAGAAAACAUG", "values": [{"measurement": "binding signal", "setting": "PUM1 PUF domain R5-PRK", "value": "3.87 log2 enrichment (interaction score)"}]}
{"sequence": "GGCUAGAACUAGUGGAUCCCCCGGCGCCCGGCGGCUCGAGCCCGGGUAAGUGAAAAUAGUCUGCAUGCCGCCGGGCGCCAUGCCUGCAGGUCGACUCUAGAAAACAUG", "values": [{"measurement": "binding signal", "setting": "PUM1 PUF domain R6-VFL", "value": "7.04 log2 enrichment (interaction score)"}]}
{"sequence": "GGCUAGAACUAGUGGAUCCCCCGGCGCCCGGCGGCUCGAGCCCGGGUAAGUCUAAAUAGUCUGCAUGCCGCCGGGCGCCAUGCCUGCAGGUCGACUCUAGAAAACAUG", "values": [{"measurement": "binding signal", "setting": "PUM1 PUF domain R7-ERR", "value": "1.25 log2 enrichment (interaction score)"}]}
{"sequence": "GGCUAGAACUAGUGGAUCCCCCGGCGCCCGGCGGCUCGAGCCCGGGUAAGUGUAAAAAGUCUGCAUGCCGCCGGGCGCCAUGCCUGCAGGUCGACUCUAGAAAACAUG", "values": [{"measurement": "binding signal", "setting": "PUM1 PUF domain R2-AWS", "value": "4.37 log2 enrichment (interaction score)"}]}
{"sequence": "GGCUAGAACUAGUGGAUCCCCCGGCGCCCGGCGGCUCGAGCCCGGGUAAGUGUAAAUAGUCUGCAUGCCGCCGGGCGCCAUGCCUGCAGGUCGACUCUAGAAAACAUG", "values": [{"measurement": "binding signal", "setting": "PUM1 PUF domain R4-SPQ", "value": "3.02 log2 enrichment (interaction score)"}, {"measurement": "binding signal", "setting": "PUM1 PUF domain R6-VFL", "value": "1.07 log2 enrichment (interaction score)"}, {"measurement": "binding signal", "setting": "PUM1 PUF domain R5-PHQ", "value": "3.63 log2 enrichment (interaction score)"}, {"measurement": "binding signal", "setting": "PUM1 PUF domain R3-LYR", "value": "4.29 log2 enrichment (interaction score)"}, {"measurement": "binding signal", "setting": "PUM1 PUF domain R8-KRV", "value": "2.09 log2 enrichment (interaction score)"}, {"measurement": "binding signal", "setting": "PUM1 PUF domain R8-RFK", "value": "6.27 log2 enrichment (interaction score)"}, {"measurement": "binding signal", "setting": "PUM1 PUF domain R8-RYC", "value": "5.15 log2 enrichment (interaction score)"}, {"measurement": "binding signal", "setting": "PUM1 PUF domain R8-LYI", "value": "1.1 log2 enrichment (interaction score)"}, {"measurement": "binding signal", "setting": "PUM1 PUF domain R5-PRK", "value": "2.27 log2 enrichment (interaction score)"}, {"measurement": "binding signal", "setting": "PUM1 PUF domain R3-VWD", "value": "5.84 log2 enrichment (interaction score)"}]}
{"sequence": "GGCUAGAACUAGUGGAUCCCCCGGCGCCCGGCGGCUCGAGCCCGGGUAAGUGUAAAUCGUCUGCAUGCCGCCGGGCGCCAUGCCUGCAGGUCGACUCUAGAAAACAUG", "values": [{"measurement": "binding signal", "setting": "PUM1 PUF domain R1-GWK", "value": "3.6 log2 enrichment (interaction score)"}, {"measurement": "binding signal", "setting": "PUM1 PUF domain R1-WKR", "value": "1.59 log2 enrichment (interaction score)"}]}
{"sequence": "GGCUAGAACUAGUGGAUCCCCCGGCGCCCGGCGGCUCGAGCCCGGGUAAGUGUAUAUAGUCUGCAUGCCGCCGGGCGCCAUGCCUGCAGGUCGACUCUAGAAAACAUG", "values": [{"measurement": "binding signal", "setting": "PUM1 PUF domain R4-NCG", "value": "3.59 log2 enrichment (interaction score)"}]}
